# Assay results from the supplement of paper PMC8728848.
# Shown is part of a subset that was picked to be rich in the strongest signals.
# B1: a L Fucosidase (Streptosporangium roseum), D2B1P1_STRRD (protein)
# chain: MRRKLLLVPAVGLLVIGSIFATQPVASADTPPVYEPTVESLNSHPVPQWFNDDKFGIFIHWGAYSVPAWGPRGSYAEWYGNYMNAGGSATNAHHKATYGQDFNYDAFLQQWKAEKFDPADWVKLFKDAGAKYFVLTSKHHEGMALWDSKSSGRDSVDLGPGRDLAKELFDAARKDEAKLKAGFYYSLYEWYNPAYTGRPATNPYTGAEIPYTGAPGGGDYVKDYMLPQMRELIDGYDPDIIWCDGQWEKPASYWNTAGVIADYYNKALNSGKEVAVANRCKIQSGNLDSPELDFQTPEYTVKPDIDPVKWESSRGIAHSYGYNQNEPEEDHLTSDQLVDSLVDIVSKNGNLLLDIGPKADGTIPEIQRQRLLDIGAWLKANGEAIYGTTYWNRAEEKGGPDDVRYTAKDATLYATALKWPGEQLTLGADLPVDHSTRITMLGSGARLSWSRDEQGRVVVNTPQEAGKHAYVFKIETPGVRSLLRTSSSLAKEIAPGRTISGELTVTNPGKRHTPATKLSLTVPQGWTATLGAPRVRPLGPGESVKVPISVSAPEGVAPAPYTLGLYQRTGRMGTTTALPLTVNRPNLSLGKPATQKSTGYDAPASRAVDGNTGGDWSAGSTTHTAEPEKQAWWQVDLGASARLDSVDVWNRLDCCADRLKDFWVMASDQPFTTDDLDQARTAPGVTAVHVGEQAGSPSKVKLPEGTRGRYVRIQLASPSNPLSLAEVQVRGSMARPNLSLGKPATQKSTGYDAPASRAVDGNTGGDWSAGSTTHTAEPEKQAWWQVDLGASARLDSVDVWNRLDCCADRLKDFWVMASDQPFTTDDLDQARTAPGVTAVHVGEQAGSPSKVKLPEGTRGRYVRIQLASPSNPLSLAEVQVRLEHHHHHHS
# Tests used:
# Assay in all cases: glycan array binding signal (z-score within array); higher = stronger binding
# Details in all cases: glycan notation: IUPAC condensed, linker removed
# Fuc(a1-2)Gal = target: Fuc(a1-2)Gal
# Method in brief: (§1)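 Negative Z-scores can be read as non-binding. The Z-score is calculated within each array and then averaged across arrays of one protein sequence at different concentrations or buffers and across linkers. Arrays, 3228 in all, were curated from the Consortium for Functional Glycomics database and kept only where the protein sequence was available.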
# [1] = target: Fuc(a1-2)Gal(b1-3)GlcNAc(b1-2)Man(a1-3)[Fuc(a1-2)Gal(b1-3)GlcNAc(b1-2)Man(a1-6)]Man(b1-4)GlcNAc(b1-4)GlcNAc
# Method in brief: as §1
# [2] = target: Fuc(a1-2)Gal(b1-3)GlcNAc(b1-3)[Neu5Ac(a2-6)Gal(b1-4)GlcNAc(b1-6)]Gal(b1-4)Glc
# Method in brief: as §1
# [3] = target: Fuc(a1-2)Gal(b1-4)Fuc(a1-3)]GlcNAc(b1-2)Man(a1-3)[Fuc(a1-2)Gal(b1-4)[Fuc(a1-3)]GlcNAc(b1-2)Man(a1-6)]Man(b1-4)GlcNAc(b1-4)GlcNAc
# Method in brief: as §1
# [4] = target: Fuc(a1-2)Gal(b1-4)GlcNAc(b1-3)Gal(b1-4)GlcNAc(b1-2)Man(a1-3)[Fuc(a1-2)Gal(b1-4)GlcNAc(b1-3)Gal(b1-4)GlcNAc(b1-2)Man(a1-6)]Man(b1-4)GlcNAc(b1-4)GlcNAc
# Method in brief: as §1
# [5] = target: Fuc(a1-2)Gal(b1-4)GlcNAc(b1-3)Gal(b1-4)GlcNAc(b1-3)Gal(b1-4)GlcNAc
# Method in brief: as §1
# [6] = target: Fuc(a1-2)Gal(b1-4)GlcNAc(b1-6)GalNAc
# Method in brief: as §1
# [7] = target: Fuc(a1-2)Gal(b1-4)[Fuc(a1-3)]GlcNAc
# Method in brief: as §1
# [8] = target: Fuc(a1-2)Gal(b1-4)[Fuc(a1-3)]GlcNAc(b1-2)Man(a1-3)[Fuc(a1-2)Gal(b1-4)[Fuc(a1-3)]GlcNAc(b1-2)Man(a1-6)]Man(b1-4)GlcNAc(b1-4)[Fuc(a1-6)]GlcNAc
# Method in brief: as §1
# [9] = target: Fuc(a1-2)Gal(b1-4)[Fuc(a1-3)]GlcNAc(b1-2)[Fuc(a1-2)Gal(b1-4)[Fuc(a1-3)]GlcNAc(b1-4)]Man(a1-3)[Fuc(a1-2)Gal(b1-4)[Fuc(a1-3)]GlcNAc(b1-2)Man(a1-6)]Man(b1-4)GlcNAc(b1-4)GlcNAc
# Method in brief: as §1
# [10] = target: Fuc(a1-2)Gal(b1-4)[Fuc(a1-3)]GlcNAc(b1-3)Gal(b1-4)[Fuc(a1-3)]GlcNAc
# Method in brief: as §1
# [11] = target: Fuc(a1-2)Gal(b1-4)[Fuc(a1-3)]GlcNAc(b1-3)Gal(b1-4)[Fuc(a1-3)]GlcNAc(b1-3)Gal(b1-4)[Fuc(a1-3)]GlcNAc
# Method in brief: as §1
# Fuc(a1-2)[Gal(a1-3)]Gal = target: Fuc(a1-2)[Gal(a1-3)]Gal
# Method in brief: as §1
# [12] = target: Fuc(a1-2)[Gal(a1-3)]Gal(b1-3)GalNAc
# Method in brief: as §1
# [13] = target: Fuc(a1-2)[Gal(a1-3)]Gal(b1-3)GlcNAc(b1-3)GalNAc
# Method in brief: as §1
# [14] = target: Fuc(a1-2)[Gal(a1-4)]Gal(b1-4)GlcNAc
# Method in brief: as §1
# [15] = target: Fuc(a1-2)[GalNAc(a1-3)]Gal(b1-3)GalNAc(a1-3)[Fuc(a1-2)]Gal(b1-4)GlcNAc
# Method in brief: as §1
# [16] = target: Fuc(a1-2)[GalNAc(a1-3)]Gal(b1-4)GlcNAc(b1-2)Man
# Method in brief: as §1
# [17] = target: Fuc(a1-2)[GalNAc(a1-3)]Gal(b1-4)GlcNAc(b1-2)Man(a1-3)[Fuc(a1-2)[GalNAc(a1-3)]Gal(b1-4)GlcNAc(b1-2)Man(a1-6)]Man(b1-4)GlcNAc(b1-4)[Fuc(a1-6)]GlcNAc
# Method in brief: as §1
# [18] = target: Fuc(a1-2)[GalNAc(a1-3)]Gal(b1-4)GlcNAc(b1-3)Gal(b1-4)GlcNAc(b1-3)Gal(b1-4)GlcNAc
# Method in brief: as §1
# [19] = target: Fuc(a1-2)[GalNAc(b1-3)]Gal
# Method in brief: as §1
# [20] = target: Fuc(a1-3)[Gal3S(b1-4)]GlcNAc
# Method in brief: as §1
# [21] = target: Gal(a1-3)Gal(b1-4)GlcNAc(b1-6)GalNAc
# Method in brief: as §1
# Gal(b1-3)GlcNAc6S = target: Gal(b1-3)GlcNAc6S
# Method in brief: as §1
# [22] = target: Gal(b1-4)GlcNAc(b1-2)Man(a1-3)[Gal(b1-4)GlcNAc(b1-2)Man(a1-6)][Gal(b1-4)GlcNAc(b1-4)]Man(b1-4)GlcNAc(b1-4)[Fuc(a1-6)]GlcNAc
# Method in brief: as §1
# [23] = target: Gal(b1-4)GlcNAc(b1-2)[Gal(b1-4)GlcNAc(b1-6)]Man(a1-6)[Gal(b1-4)GlcNAc(b1-2)Man(a1-3)]Man(b1-4)GlcNAc(b1-4)[Fuc(a1-6)]GlcNAc
# Method in brief: as §1
# [24] = target: Gal(b1-4)GlcNAc(b1-3)Gal(b1-4)GlcNAc(b1-3)Gal(b1-4)GlcNAc(b1-3)Gal(b1-4)GlcNAc(b1-3)Gal(b1-4)GlcNAc(b1-2)Man(a1-3)[Gal(b1-4)GlcNAc(b1-3)Gal(b1-4)GlcNAc(b1-3)Gal(b1-4)GlcNAc(b1-3)Gal(b1-4)GlcNAc(b1-3)Gal(b1-4)GlcNAc(b1-2)Man(a1-6)]Man(b1-4)GlcNAc(b1-4)GlcNAc
# Method in brief: as §1
binder,measurement,setting,value
B1,glycan array binding signal (z-score),Fuc(a1-2)Gal,4.93
same,glycan array binding signal (z-score),[1],0.052
same,glycan array binding signal (z-score),[2],-0.56
same,glycan array binding signal (z-score),[3],0.398
same,glycan array binding signal (z-score),[4],9.35
same,glycan array binding signal (z-score),[5],4.15
same,glycan array binding signal (z-score),[6],4.78
same,glycan array binding signal (z-score),[7],3.89
same,glycan array binding signal (z-score),[8],3.58
same,glycan array binding signal (z-score),[9],0.785
same,glycan array binding signal (z-score),[10],9.04
same,glycan array binding signal (z-score),[11],5.04
same,glycan array binding signal (z-score),Fuc(a1-2)[Gal(a1-3)]Gal,3.18
same,glycan array binding signal (z-score),[12],-0.442
same,glycan array binding signal (z-score),[13],0.499
same,glycan array binding signal (z-score),[14],4.37
same,glycan array binding signal (z-score),[15],-0.325
same,glycan array binding signal (z-score),[16],1.44
same,glycan array binding signal (z-score),[17],0.363
same,glycan array binding signal (z-score),[18],4.02
same,glycan array binding signal (z-score),[19],-0.567
same,glycan array binding signal (z-score),[20],0.551
same,glycan array binding signal (z-score),[21],0.325
same,glycan array binding signal (z-score),Gal(b1-3)GlcNAc6S,-0.504
same,glycan array binding signal (z-score),[22],1.72
same,glycan array binding signal (z-score),[23],-0.467
same,glycan array binding signal (z-score),[24],-0.491
